Screening data deposited in PubChem BioAssay by National Center for Advancing Translational Sciences (NCATS).
HEK293 viab: counter-screen for SNCA expression inhibitors: cell viability; HEK-293-SNCA-luc viability, GF-AFC fluorescence, 24 h; Potency, µM (highest dose often 57.1 µM), hits mostly cytotoxic; actives 0.12% (n = 150,000); further: nearly all actives have a fitted effect of over 30% in size
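Cytotoxicity counterscreen: after 24 h compound treatment of genome-edited SNCA-luciferase HEK-293 cells, live-cell protease substrate GF-AFC read by fluorescence after 30 min; activity scaled between DMSO (0%) and medium-only (-100%), curves Hill-fitted.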
SNCA expr inhib: inhibitors of alpha-synuclein (SNCA) gene expression. actives 0.17% (n = 140,000). HEK-293 SNCA-luciferase knock-in, luminescence, 24 h. AID 1671194. Potency, µM (titrated, usually from 57.2 µM), actives largely listed as inhibitors; further: nearly all actives have a fitted effect of over 45% in size
Luciferase inh: blocks purified firefly luciferase enzyme activity. Potency, µM (series often up to 115 µM), usual class: inhibitors. AID 1347043. purified P. pyralis luciferase, luminescence, biochemical. actives 2.5% (n = 76,000); further: nearly all actives have a fitted effect of over 65% in size
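Purified 10nM P. pyralis luciferase with 10uM D-luciferin and 10uM ATP in 50mM Tris acetate pH 7.5, 10mM Mg acetate, 0.01% Tween-20, 0.05% BSA. qHTS titration; luminescence read by CCD imager.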
HEK293 tox: kills HEK 293 cells. HEK 293 viability, ATP luminescence (CellTiter-Glo), 48-72 h. Potency, µM (titrated, usually from 115 µM), most hits filed as inhibitors. actives 6.6% (n = 94,000); further: nearly all actives have a fitted effect of over 60% in size
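Viability of HEK 293 cells, plated at 250 cells/well, was judged by cellular ATP after compound treatment for 48 or 72 hr. Luminescence was imaged 10 min after CellTiter-Glo addition at room temperature.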
hNpr1 antagonist: antagonists of human natriuretic peptide receptor Npr1; P16066; HEK293 hNpr1 GloSensor cGMP, ANP-stimulated luminescence; Potency, µM (series often up to 46.3 µM), hits mostly inhibitors; actives 1.6% (n = 76,000); AID 1347048; calls by dose curve; further: nearly all actives have a fitted effect of over 60% in size
Target sequence (P16066 whole entry, looked up): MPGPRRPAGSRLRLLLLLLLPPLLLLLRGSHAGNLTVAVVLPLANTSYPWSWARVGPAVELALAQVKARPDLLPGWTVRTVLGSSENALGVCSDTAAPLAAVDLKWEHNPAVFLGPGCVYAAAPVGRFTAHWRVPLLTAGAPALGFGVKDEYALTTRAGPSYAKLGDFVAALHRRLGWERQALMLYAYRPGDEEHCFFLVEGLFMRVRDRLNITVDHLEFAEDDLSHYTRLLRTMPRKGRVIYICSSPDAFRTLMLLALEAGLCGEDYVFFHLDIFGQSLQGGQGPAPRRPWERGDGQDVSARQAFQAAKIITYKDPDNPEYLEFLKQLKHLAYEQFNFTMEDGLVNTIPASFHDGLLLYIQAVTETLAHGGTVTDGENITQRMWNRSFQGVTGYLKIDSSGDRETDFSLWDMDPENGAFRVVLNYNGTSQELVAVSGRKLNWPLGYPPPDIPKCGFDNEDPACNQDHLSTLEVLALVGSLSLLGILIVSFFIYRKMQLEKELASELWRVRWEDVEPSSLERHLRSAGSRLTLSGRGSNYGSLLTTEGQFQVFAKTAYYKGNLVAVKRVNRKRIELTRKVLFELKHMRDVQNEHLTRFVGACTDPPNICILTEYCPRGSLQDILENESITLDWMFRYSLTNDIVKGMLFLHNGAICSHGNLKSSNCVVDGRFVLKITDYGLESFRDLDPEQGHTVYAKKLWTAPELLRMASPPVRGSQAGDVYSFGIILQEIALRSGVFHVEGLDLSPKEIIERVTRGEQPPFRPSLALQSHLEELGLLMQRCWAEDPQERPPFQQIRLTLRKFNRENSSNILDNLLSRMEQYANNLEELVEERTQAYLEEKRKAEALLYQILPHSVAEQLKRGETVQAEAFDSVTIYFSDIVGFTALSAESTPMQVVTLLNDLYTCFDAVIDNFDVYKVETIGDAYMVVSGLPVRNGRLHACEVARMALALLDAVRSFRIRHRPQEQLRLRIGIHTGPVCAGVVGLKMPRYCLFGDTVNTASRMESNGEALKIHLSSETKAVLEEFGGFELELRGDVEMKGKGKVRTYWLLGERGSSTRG
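Compound pre-incubated 30 min at room temperature on GloSensor-loaded HEK293 cells stably carrying hNpr1 and the pGS-40F cGMP biosensor. Stimulation uses hNppA at 0.1 nM final; luminescence is taken at baseline and 20 min post-agonist.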
3T3 cytotox: cytotoxic compounds in NIH 3T3 cells | NIH 3T3 viability, CellTiter-Glo ATP luminescence, 48-72 h | Potency, µM (series often up to 96.7 µM), actives largely listed as inhibitors | actives 4.3% (n = 94,000); further: nearly all actives have a fitted effect of over 55% in size
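Cells were seeded at 400 per well, treated with pin-transferred compound, and kept 48 or 72 hr at 37 °C before CellTiter-Glo addition and luminescence imaging of cellular ATP.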
Large screens that a line does not name were inactive; ! = a repeat was not active. Rows were chosen to be rich in hits. Some 7.2% of all compounds tested hit in one or more screens of this group. Unless noted, the call rests on the fitted dose curve; in most records, active means well fitted curve in the direction sought with a large enough effect; inconclusive means small, poorly fitted or top-dose-only effect, or another doubt; inactive means no such curve, though single readings can be large; an effect the other way counts as inactive or inconclusive.

COCCNC(=O)c1nc2c(o1)CCN(Cc1ccc(F)c(Cl)c1)CC2	HEK293 tox inconclusive, hNpr1 antagonist inconclusive, 3T3 cytotox inconclusive
O=C(CCc1ccc(-c2ccc(Cl)cc2)[nH]1)N[C@@H]1C[C@@H]2OCC[C@@H]21	HEK293 tox 79µM, 3T3 cytotox inconclusive
Cc1cc2c(c(=O)n(-c3ccc(F)cc3)c(=O)n2CC(=O)Nc2cc(F)ccc2F)n1C	none
CN1CC[C@H](c2nc3ccc(C(F)(F)F)cc3[nH]2)C1	Luciferase inh inconclusive, HEK293 tox 112µM, 3T3 cytotox inconclusive
O=C(NCCc1ccc(Cl)cc1Cl)C1CNCCO1 (configuration not stated)	none
CSc1ccc(-c2cccc(C(=O)NCC(=O)NCC(F)F)c2)cc1	none (no result: Luciferase inh, hNpr1 antagonist)
O=C1Cc2c(-c3ccccc3OCc3ccccc3)n[nH]c2CN1CCOc1ccccc1	HEK293 viab inconclusive, SNCA expr inhib inconclusive, HEK293 tox inconclusive, 3T3 cytotox inconclusive
Cc1noc2c(-c3cccnc3NC3CCN(C)CC3)cc(-c3ccc(Cl)cc3)nc12	SNCA expr inhib inconclusive, HEK293 tox 89.1µM, 3T3 cytotox 22.4µM
CCN(C)C(=O)CCc1c(C)nn(-c2ccccc2)c1Oc1ccccc1F	HEK293 tox 39.8µM, 3T3 cytotox inconclusive
Cn1ncc2c(C(=O)N3CCN(Cc4ccccc4)CC3)cc(-c3ccc([S+](C)(=O)[O-])cc3)nc21	3T3 cytotox inconclusive (no result: Luciferase inh, hNpr1 antagonist)
CCNC(=O)O[C@@H]1CO[C@H]2[C@@H]1OC[C@@H]2NC(=S)Nc1ccc(N(C)C)cc1	Luciferase inh inconclusive, 3T3 cytotox inconclusive
COc1ncccc1-c1nccc2c(=O)cc(-c3ccncc3)oc12	3T3 cytotox 28µM
COCC(=O)N1CC[C@H](c2nc3ccc(C(F)(F)F)cc3[nH]2)C1	none
COc1ccc(NC(=O)C2(C)CCc3cnc(Nc4ccccc4)nc32)cn1 (configuration not stated)	HEK293 viab inconclusive, HEK293 tox 100µM, 3T3 cytotox inconclusive
Cc1cc(C)c(CNC(=O)c2cc(-c3ccccc3C)cc3c2OCCN3C(C)C)c(=O)[nH]1	SNCA expr inhib inconclusive, HEK293 tox inconclusive, 3T3 cytotox inconclusive
C#CCNC(=O)[C@@H]1Cc2cn(Cc3cccnc3)c3cccc(c23)[C@H](CC(C)C)N1	SNCA expr inhib inconclusive, HEK293 tox 56µM, 3T3 cytotox 79µM
Fc1ccc(-c2ccc3ncc(Nc4cc(F)cc(N5CCOCC5)c4)n3n2)cc1	SNCA expr inhib inconclusive, Luciferase inh inconclusive, HEK293 tox 63µM, hNpr1 antagonist inconclusive, 3T3 cytotox inconclusive
COc1cncc(Nc2cnc3ccc(N(C)Cc4ccc(F)cc4)nn23)c1	SNCA expr inhib inconclusive, HEK293 tox inconclusive, hNpr1 antagonist inconclusive, 3T3 cytotox inconclusive
Cc1c(-c2ccccc2F)[nH]c2ccc(CNC(=O)C3CCNC3)cc12 (configuration not stated)	Luciferase inh 20µM, HEK293 tox inconclusive, 3T3 cytotox inconclusive
Cc1ccc2[nH]c(=O)c(CCC(=O)N3CCN(CC(C)C)CC3)cc2c1	none
CCc1nn(-c2ccccc2)c(Oc2ccc(C)cc2)c1CCC(=O)N1CCSCC1	HEK293 tox 40µM, 3T3 cytotox inconclusive
Fc1ccc(-c2noc(-c3ncn4c3COC(c3ccccc3Cl)C4)n2)cc1 (configuration not stated)	Luciferase inh inconclusive, HEK293 tox inconclusive, 3T3 cytotox inconclusive
COc1ccnc(-c2nnc3ccc(N(C)c4ccccc4)nn23)c1	HEK293 viab inconclusive, SNCA expr inhib inconclusive, HEK293 tox 45µM, 3T3 cytotox 20µM
CN1CCC(Cn2ccc3c(N4CCOCC4)nc(-c4ccc5cn[nH]c5c4)cc32)CC1	HEK293 tox 100µM, 3T3 cytotox 40µM
O=C(C[C@@H]1CCNC[C@@H]1Cc1cc(CN2CCOCC2)on1)NCCN1CCOCC1	none
COc1cccc(CNC(=O)C2CCN(c3nccc(Nc4ccccc4OC)n3)CC2)c1	HEK293 tox inconclusive, 3T3 cytotox 40µM (no result: Luciferase inh, hNpr1 antagonist)
CCS(=O)(=O)N1CC(F)(F)C[C@H]1c1nc(-c2cccnc2)no1	none
COc1ccccc1-c1[nH]nc2ncc(-c3cccc(F)c3)nc12	HEK293 viab inconclusive (no result: Luciferase inh, HEK293 tox, hNpr1 antagonist, 3T3 cytotox)
Cc1noc(-c2cccc(F)c2)c1C(=O)NCc1cccc2ccccc12	HEK293 tox inconclusive
COc1cccc(N2CC(C(=O)NCCCc3ccccc3)NC2=O)c1 (configuration not stated)	3T3 cytotox inconclusive
COc1ccccc1Nc1ccnc(N2CCCC(C(=O)NCc3cccs3)C2)n1 (configuration not stated)	HEK293 tox inconclusive, 3T3 cytotox 32µM (no result: Luciferase inh, hNpr1 antagonist)
Cn1ccnc1CN1CCN(Cc2cc3n(n2)CCNC3)CC1	none
O=C(OCc1ccccc1)N1CCC2(CC1)C(=O)NN=C2c1ccncc1	none
Cc1ccc(C(=O)N2CCC3(CC2)N=C(c2ccc(C)cc2)NO3)cc1	Luciferase inh 35µM
Cc1nnc(-c2cc(-c3cccc(F)c3)ccn2)n1CCc1ccccc1	HEK293 tox inconclusive, 3T3 cytotox inconclusive
Cc1cnc(CCNC(=O)c2cn(C)cn2)n1CC1CC1	none
COc1ccc(F)cc1-c1cccc(C(=O)NCCNC(=O)c2ccc(C(F)(F)F)cc2)c1	HEK293 tox inconclusive, 3T3 cytotox inconclusive (no result: Luciferase inh, hNpr1 antagonist)
FC(F)(F)c1ccc(CN2CC[C@H](c3nc4ccc(C(F)(F)F)cc4[nH]3)C2)cc1	HEK293 viab inconclusive, SNCA expr inhib inconclusive, Luciferase inh inconclusive, HEK293 tox 35.5µM, hNpr1 antagonist inconclusive, 3T3 cytotox 31.6µM
Clc1ccc(CCNc2ncncn2)c(Cl)c1	HEK293 tox 40µM, hNpr1 antagonist inconclusive, 3T3 cytotox inconclusive
COc1ccc(CNc2cc(Cl)nc3ccnn23)cc1	HEK293 tox 71µM, 3T3 cytotox inconclusive
COc1cccc(NC(=O)C2(C)CCc3cnc(NCc4ccccc4)nc32)c1 (configuration not stated)	HEK293 tox 71µM, 3T3 cytotox inconclusive
COc1cccc(CNC(=O)c2ccc3nnc(-c4cc(C(F)(F)F)cc(C(F)(F)F)c4)n3c2)c1	HEK293 tox inconclusive, 3T3 cytotox inconclusive (no result: Luciferase inh, hNpr1 antagonist)
COc1cccc(NC(=O)C2(C)CN(C)Cc3ccc(NCc4ccccc4)nc32)c1 (configuration not stated)	HEK293 tox inconclusive, 3T3 cytotox 39.8µM
O=C(Cc1ccc(Cl)cc1)Nc1ccc2nn(-c3ccccc3)nc2c1	none (no result: Luciferase inh, HEK293 tox, hNpr1 antagonist, 3T3 cytotox)
O=C(NCc1ccccc1Cl)C1CN(C2CCCCC2)C(=O)N1 (configuration not stated)	none (no result: Luciferase inh, hNpr1 antagonist)
CCCC(O)CN1CCC(=O)N(Cc2ccccc2)Cc2cc(F)ccc21 (configuration not stated)	HEK293 tox 79µM, 3T3 cytotox inconclusive (no result: HEK293 viab, SNCA expr inhib, Luciferase inh, hNpr1 antagonist)
COc1ccc(NC(=O)c2c(-c3cnn(C)c3NCc3ccccc3)noc2C)cc1	HEK293 viab inconclusive, HEK293 tox inconclusive, 3T3 cytotox 11µM
COc1ccc(CN2Cc3cc(NC(=O)c4ccc(Cl)cc4)ccc3OC(C)C2=O)c(OC)c1 (configuration not stated)	HEK293 tox inconclusive, 3T3 cytotox inconclusive
